Hits are enriched below; roughly 27% of the tested compounds scored in any of these assays.
CYP2C9 act = CYP2C9 (human) activation | 96,000 tested, 1.4% active | recombinant CYP2C9, luciferin-H conversion, luminescence; stronger effect = higher value; factor 1 = untreated enzyme, 0 = blocked | activation factor at 5 µM | P11712;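 active = activation factor of 2 or more for CYP2C9 at a 5 µM dose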;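 note: 0 = sulfaphenazole-blocked wells and 1 = vehicle-only wells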
Target sequence (P11712 whole entry, looked up): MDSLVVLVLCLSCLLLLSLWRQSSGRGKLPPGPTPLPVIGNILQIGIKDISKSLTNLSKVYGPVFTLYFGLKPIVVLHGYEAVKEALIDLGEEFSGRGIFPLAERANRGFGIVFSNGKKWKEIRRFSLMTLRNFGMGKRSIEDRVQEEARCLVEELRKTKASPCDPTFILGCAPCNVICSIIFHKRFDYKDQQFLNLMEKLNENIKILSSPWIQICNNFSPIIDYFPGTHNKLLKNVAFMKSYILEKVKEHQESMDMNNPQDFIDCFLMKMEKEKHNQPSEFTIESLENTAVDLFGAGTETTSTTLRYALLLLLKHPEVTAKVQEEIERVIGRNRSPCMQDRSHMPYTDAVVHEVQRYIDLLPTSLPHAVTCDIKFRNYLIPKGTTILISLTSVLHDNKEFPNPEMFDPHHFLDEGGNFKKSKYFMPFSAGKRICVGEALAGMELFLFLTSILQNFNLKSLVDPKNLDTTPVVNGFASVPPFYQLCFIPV
Cav3 T inh = blocks human Cav3.2 T-type calcium channel. Cav3.2-expressing cells, Fluo-4 calcium fluorescence FDSS; stronger effect = lower value. B-score at 10 µM. 100,000 tested, 4% active. O95180;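 active = single-dose well whose peak fluorescence ratio is a statistical outlier from its plate by either plate-standardised score or position-corrected B-score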
Pyk2 oligo antag = antagonists of human Pyk2 oligomerization | AID 1347419 | Q293 cells, Pyk2 FERM NanoBiT luminescence; stronger effect = lower value | 99,000 tested, 0.83% active | z-score (the deposit names both 25 µM and 10 µM) | Q14289;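 active = Z-score of -3 or lower, scaled per plate to the spread of control and sample wells; inactive = z-score above -3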;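 note: negative z-score means lost luminescence so less FERM oligomerization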
CYP2C19 inh = inhibitors of human CYP2C19; P33261; CYP2C19 Supersomes, luciferin-H EGE luminescence, 30 min; inhibition, % at 5 µM; 96,000 tested, 21% active; AID 778;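 active = CYP2C19 inhibition above a set limit at 5 µM in the primary screen, cut at about 50% in these data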;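 note: plate controls were negative control wells for no effect and 2.5 mM tranylcypromine positive control for full effect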
CYP2C19 activ = activators of human cytochrome P450 2C19 | AID 1025 | 96,000 tested, under 10 active | P33261 | recombinant CYP2C19, luciferin-H EGE luminescence; stronger effect = higher value; 0 = fully inhibited enzyme, 1 = untreated enzyme | activation factor at 5 µM;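 active = activation factor of at least 2 at 5 µM in the primary screen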;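 note: 0 = wells with 2.5 mM tranylcypromine and 1 = vehicle-only wells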
CYP2C9 inhib = inhibitors of human CYP2C9. P11712. CYP2C9 Supersomes, luciferin-H conversion, luminescence. inhibition, % at 5 µM. 96,000 tested, 20% active. AID 777;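 active = blocking of liver enzyme CYP2C9 beyond about 50% at 5 µM, limit read from the data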
* = called active by the depositor; · = no result shown.

SMILES	CYP2C9 act	Cav3 T inh	Pyk2 oligo antag	CYP2C19 inh	CYP2C19 activ	CYP2C9 inhib
O=C(CCC1CCCCC1)NCCN1C2=NC[C@@H](Cc3ccccc3)N2C[C@H]1Cc1ccc(O)cc1	·	-2.2	·	·	·	·
Fc1ccc(Sc2nc(-c3ccccc3)nnc2C(F)(F)F)cc1	0.6	·	-0.86	14	0.9	38
CC(C)(C)n1nnnc1C(c1ccc(Cl)cc1)N1CCCc2ccccc21 (centres undefined)	0.2	-3.8	-1.8	84*	0.2	76*
Cc1ccc(N2CCN(S(=O)(=O)c3ccc(F)c(C)c3)CC2)c(C)c1	0.1	-2.1	-3.2*	84*	0.2	91*
Cc1c(N(C(=O)Nc2ccccc2)C2=NCC(C)S2)c(=O)n(-c2ccccc2)n1C (centres undefined)	0.3	1.2	0.11	32	0.7	74*
O=C(CN(c1ccccc1F)S(=O)(=O)c1ccccc1)N1CCCCCC1	1.2	1	-0.62	2	1	-19
CCn1c(SCC(=O)n2c(C)c(C)c3ccccc32)nnc1-c1ccco1	1.8	·	-0.44	87*	0.1	-81
COc1ccc(-c2nc(N)nc(C)c2Oc2ccccc2Br)c(O)c1	0.1	-0.27	-0.73	85*	0.1	94*
O=C(c1ccco1)N1CCN(c2nnc(-c3ccccc3)c3ccccc23)CC1	1	1.2	-0.66	58*	0.4	4
Cc1ccsc1C(=O)OCc1nc2ccccc2c(=O)[nH]1	0.1	0.48	-0.78	72*	0.3	87*
COc1ccc(NS(=O)(=O)c2ccc3c(c2)CCC(=O)N3)c(OC)c1	0.9	0.43	1.1	22	0.8	14
N=C1C(c2nc3ccccc3c(=O)[nH]2)=C(O)CN1CCO	1	-0.18	-0.49	5	1	-2
Cc1ccc2nc(NC(=O)CCn3c(=O)sc4ccccc43)sc2c1	0.4	-3	·	-18	1.2	58*
CN1C[C@@H]2C(c3ccc(C(F)(F)F)cc3)C3(c4cccnc4)CC2(C3)[C@H]1c1ccccc1 (some centres undefined)	·	0.041	·	·	·	·
C=CCSc1nnc2nc3[nH]c4c(C)cccc4c3nn12	1	0.16	0.91	-4	1	3
CC(C)c1ccc(N(CC(=O)NCCSC(C)(C)C)S(C)(=O)=O)cc1	0.6	-0.041	0.86	61*	0.4	38
O=C1c2ccccc2NC(c2ccc(F)cc2)N1Cc1ccco1 (centres undefined)	0.3	-1.1	-1.8	53*	0.5	68*
O=C(Nc1ccncc1)C1c2ccccc2Oc2ccccc21	0	-1.2	-1.3	97*	0	98*
Cc1ccccc1OCc1nnc(SCC(=O)NCc2ccccc2)n1C	1.4	0.11	-0.22	1	1	-41
Fc1ccc(N2CCN(c3ccc4c(C(F)(F)F)cc(C(F)(F)F)nc4n3)CC2)cc1	1.4	-4*	-0.54	21	0.8	-40
COc1ccc(N/C(=C(/C(Cl)=C(Cl)Cl)[N+](=O)[O-])n2nnc3ccccc32)cc1OC	0.7	-0.34	·	10	0.9	26
Cc1sc2ncn(CC(=O)N(CC(=O)NC3CCCC3)Cc3cccs3)c(=O)c2c1C	0.4	-0.013	-1.3	24	0.8	56*
O=C(Nc1ccc(N2CCCCC2)c(Cl)c1)c1ccc2c(c1)OCCO2	0.3	-1.4	-1.7	30	0.7	68*
CNS(=O)(=O)c1cccc(C(=O)OCC(=O)N2CCc3ccccc3C2)c1	1.7	0.42	1.6	33	0.7	-70
C=CCc1c(OC)ccc2ccc(=O)oc12	2.2*	0.74	1.1	57*	0.4	-124
CCOC(=O)c1cc(C)n(-n2cnnc2)c1C	1.2	-0.13	-0.1	-18	1.2	-22
O=S(=O)(NC1=NCCC1)c1cccc(NS(=O)(=O)c2ccc(OC(F)(F)F)cc2)c1	·	·	0.07	·	·	·
COCCCNc1nc(-c2ccncc2)nc2ccccc12	0.3	0.54	-1.2	78*	0.2	71*

Source: PubChem (several laboratories)
